# An excerpt weighted towards active compounds, which were near 2.4% of everything screened.
# Pol kappa inh: blocks human DNA polymerase kappa activity | Q9UBT6 | purified Pol kappa, fluorescent DNA synthesis assay, 10 min | Potency, µM (highest dose often 107 µM), for the others: top-dose activity, negative = inhibition, actives largely listed as inhibitors | 400,000 tested, 0.53% active; further: on the % scale 0 is the no-effect control and ±100 the full control effect
#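 Activity was followed as the change in fluorescence between reads at 0 and 10 min after starting the reaction with 50 nM substrate. Beforehand, 10 nM polymerase had been preincubated with compound for 15 min at room temperature.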
# Pol beta inh: DNA polymerase beta (human) inhibition; P06746; Potency, µM (top dose mostly 114 µM), for inactives: at the top dose activity change, negative = inhibition, usual class: inhibitors; 340,000 tested, 1.3% active; Pol beta primer extension/strand displacement, fluorescence kinetic; further: on the % scale 0 is the no-effect control and ±100 the full control effect
#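 Kinetic readout of DNA synthesis with strand displacement by Pol beta. Compound and 10 nM enzyme sit 15 min at room temperature; 50 nM substrate starts the reaction, read immediately and at 10 min.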
# POLI inh: inhibitors of human DNA polymerase iota; Pol iota fluorescent replication assay, 10 min; Potency, µM (titrated, usually from 115 µM), for the others: at the top dose activity, negative = inhibition, hits mostly inhibitors; 390,000 tested, 1% active; AID 588590
# Target sequence (Q9UNA4 whole entry, looked up): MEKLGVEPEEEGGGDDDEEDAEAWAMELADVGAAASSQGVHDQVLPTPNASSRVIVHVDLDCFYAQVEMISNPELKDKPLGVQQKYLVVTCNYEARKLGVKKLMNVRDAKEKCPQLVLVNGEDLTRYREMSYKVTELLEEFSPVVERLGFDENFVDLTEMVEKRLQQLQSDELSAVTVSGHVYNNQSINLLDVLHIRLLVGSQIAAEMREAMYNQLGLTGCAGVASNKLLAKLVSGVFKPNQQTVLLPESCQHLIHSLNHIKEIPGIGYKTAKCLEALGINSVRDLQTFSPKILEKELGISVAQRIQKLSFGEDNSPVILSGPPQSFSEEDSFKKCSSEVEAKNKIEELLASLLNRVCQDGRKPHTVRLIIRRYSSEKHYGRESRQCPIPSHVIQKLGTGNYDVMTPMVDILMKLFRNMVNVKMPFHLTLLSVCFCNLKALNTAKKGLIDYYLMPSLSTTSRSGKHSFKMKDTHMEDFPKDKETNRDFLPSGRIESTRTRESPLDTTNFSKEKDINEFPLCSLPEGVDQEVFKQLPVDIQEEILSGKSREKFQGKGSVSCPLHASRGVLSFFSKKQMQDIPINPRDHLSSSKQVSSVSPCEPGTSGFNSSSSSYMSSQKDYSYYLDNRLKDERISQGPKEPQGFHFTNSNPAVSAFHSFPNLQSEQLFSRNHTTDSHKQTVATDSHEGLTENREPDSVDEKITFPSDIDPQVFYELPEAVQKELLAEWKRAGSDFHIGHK
#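 Fluorescent replication assay read twice, at 0 min and 10 min after adding 50 nM (final) substrate. Enzyme (10 nM) and compounds were first incubated 15 min at room temperature; enzyme-free buffer wells were negative controls.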
# TDP1 block: TDP1 (human) enzyme inhibition; 350,000 tested, 0.28% active; Q9NUW8; Potency, µM (highest dose often 130 µM), without a hit: at the highest dose activity change, negative = inhibition, usual class: inhibitors; recombinant TDP1, AlphaScreen DNA substrate cleavage; further: on the % scale 0 is the no-effect control and ±100 the full control effect; nearly all actives have a fitted effect of over 40% in size
#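 Signal: AlphaScreen proximity between streptavidin donor and anti-FITC acceptor beads on intact substrate. Reaction: Tdp1 1 nM, substrate 15 nM final, 5 min RT after 15 min compound preincubation.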
# POLH inh: blocks human DNA polymerase eta activity; Q9Y253; recombinant Pol eta, fluorescent DNA replication assay; Potency, µM (series often up to 114 µM), without a hit: at the top dose activity change, negative = inhibition, actives largely listed as inhibitors; 390,000 tested, 1.2% active; AID 588591; further: on the % scale 0 is the no-effect control and ±100 the full control effect
#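 Pol eta (10 nM) was preincubated with compounds for 15 min at room temperature, after which fluorescent replication substrate (50 nM final) was added to start the reaction. Fluorescence was read kinetically at 0 and 10 min.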
# FEN1 inhibitor: inhibitors of human flap endonuclease 1. P39748. Potency, µM (series often up to 114 µM), without a hit: top-dose activity change, negative = inhibition, usual class: inhibitors. 390,000 tested, 0.35% active. Recombinant FEN1 flap cleavage, fluorescence, 15 min; further: on the % scale 0 is the no-effect control and ±100 the full control effect; nearly all actives have a fitted effect of over 65% in size
#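 Compounds are tested as a concentration series against 10 nM FEN1; after a 15 min room-temperature preincubation, 50 nM substrate starts cleavage, with plate reads at 0 and 15 min. Normalized responses are fitted by a Hill equation.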
# * hit, by the source's call; u = inconclusive; x = no result given; [ ] = another dose, or the depositor's remark. The call rests on the fitted dose curve; in most records, active means well fitted curve in the direction sought with a large enough effect; inconclusive means small, poorly fitted or top-dose-only effect, or another doubt; inactive means no such curve, though single readings can be large; an effect the other way counts as inactive or inconclusive. Potency means the concentration at half of the fitted maximal effect.
SMILES,Pol kappa inh,Pol beta inh,POLI inh,TDP1 block,POLH inh,FEN1 inhibitor
CC1=CC(=O)c2c(O)ccc(O)c2C1=O,x,1.8µM*,x,-3%,x,x
COc1ccc(NS(=O)(=O)c2ccc(O)c(NC(=O)c3cc4c(C)nn(-c5ccc(F)cc5)c4s3)c2)cc1,u,10µM*,28µM*,3%,20µM*,56µM*
COc1ccc2c(Cl)c(-c3nnc(SCC(=O)c4ccccc4)n3C)sc2c1,-10%,-3%,-18%,89µM*,u,13%
COc1ccc(Cn2c(N)c(C#N)c3nc4ccccc4nc32)cc1OC,-16%,34%,25µM*,2%,7%,-1%
CC1CCN(C(=O)c2ccc(SCc3ccccc3F)c([N+](=O)[O-])c2)CC1,-7%,4%,121%,5%,u,-14%
COc1ccc(CCNC(=O)CSc2ccc3nnc(CCNC(=O)c4ccc(C)cc4)n3n2)cc1OC,-12%,x,19%,x,-5%,-4%
COc1ccc(/C=N/NC(=O)c2cc(-c3cccn3C)n[nH]2)cc1OC,u,8.9µM*,u,5%,u,u
Cc1ccc(S(=O)(=O)Nc2ccc(NC(=O)c3cccs3)cc2)cc1,6%,-6%,35%,0%,-13%,13%
CCc1ccc(-c2nc(CS(=O)CC(=O)NCc3ccco3)c(C)o2)cc1 (stereo unspecified),-10%,u,12%,3%,89µM*,13%
C=CCn1c(SCC(=O)c2ccc(O)c(O)c2)nnc1-c1cccc(Cl)c1,40µM*,x,u,0%,16µM*,-14%
COc1ccc(-n2c(C)cc(/C=C3\SC(=S)NC3=O)c2C)cc1,-17%,-3%,-28%,9%,u,-8%
COc1ccc(NS(=O)(=O)c2ccc(OC)c(N(C)S(=O)(=O)c3ccc(Cl)cc3)c2)cc1,-14%,-17%,89µM*,6%,-20%,-13%
CC1=C(c2ccc(C)c(C)c2)S(=O)(=O)N=C1N1CCC(C(=O)Nc2ccc(Cl)cc2)CC1,-3%[60.1 µM],-26%,u,-1%,-11%,-19%
COc1ccc(C2Nc3ccccc3C(=O)N2Cc2cccc(Cl)c2)cc1COc1ccc(NC(C)=O)cc1 (stereo unspecified),x,x,x,1%,x,x
N#Cc1nc(NC2CCCC2)c2ncn(-c3cc(F)cc(F)c3)c2n1,x,x,x,-3%,x,x
COCCN(CCOC)Cc1c(O)ccc2c1O/C(=C\c1ccco1)C2=O,u,10µM*,u,x,u,-35%
CCOc1ccc(NC(=O)CN(C)Cc2cc(=O)n3c(-c4ccccc4)csc3n2)cc1OCC,-11%,25µM*,u,8%,-3%,2%
COc1ccc(C2C(C(=O)/C=C/c3ccco3)=C(O)C(=O)N2CCN2CCOCC2)cc1 (stereo unspecified),-24%,u,20µM*,x,-28%,1%
O=C(CSCc1ccccc1Cl)NCc1ccc(Cl)c(Cl)c1,-7%[60.1 µM],0%,4%,8%,-18%,9%
COc1cc([N+](=O)[O-])ccc1NC(=O)N1CCC2(CC1)Nc1cc(F)ccc1-n1cccc12,-6%[60.1 µM],-15%,9%,5%,-15%,10%
C=CCNC(=S)NNC(=O)c1ccco1,-2%,7%,43%,3%,-2%,19%
Cc1ncnc2nc[nH]c12,-11%,x,22%,x,x,-3%
CN(C)c1ccc(/C=C2\NC(=O)NC2=O)cc1,-23%,x,21%,x,x,-6%
COC(=O)c1c(C)oc2ccc(N(C(=O)Oc3ccccc3)S(=O)(=O)c3ccc(Cl)c([N+](=O)[O-])c3)cc12,-21%,22µM*,45µM*,2%,u,2%
CCCCCNC(=O)c1cc2c(=O)n3ccccc3nc2n1C,1%,12%,16%,-3%,0%,6%
CCC(CN(C)C)Oc1cc(NCc2ccccc2)c2ncn(C(C)C)c2c1 (stereo unspecified),-12%,x,14µM*,4%,-17%,u

# Screening results from PubChem BioAssay.
